According to PubChem BioAssay (NCATS):
Active and inactive are the calls of the source. Calls come from the whole dose curve.

Molecular target: Catechol O-methyltransferase (Homo sapiens) (UniProt P21964)
Assay: Confirmatory Screen for Target Class Profiling of Small Molecule Inhibitors of Methyltransferases (AID 1745852); for activity change, negative = inhibition: % is set by controls: 0 for no effect and ±100 for the full control effect
Details: MTase-Glo luminescence, SAH detection, recombinant enzyme; measured here: COMT max response; stronger effect = lower value
Potency is the fitted concentration of half-maximal effect.

Chain of Catechol O-methyltransferase (Homo sapiens) (P21964 whole entry, looked up): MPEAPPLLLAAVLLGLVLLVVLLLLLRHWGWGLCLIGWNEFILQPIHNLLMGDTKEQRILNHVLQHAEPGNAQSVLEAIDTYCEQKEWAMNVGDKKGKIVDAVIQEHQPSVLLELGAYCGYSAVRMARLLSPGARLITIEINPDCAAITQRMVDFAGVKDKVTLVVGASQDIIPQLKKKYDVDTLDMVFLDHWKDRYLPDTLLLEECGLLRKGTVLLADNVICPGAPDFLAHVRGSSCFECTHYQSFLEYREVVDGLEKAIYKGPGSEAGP

Compound | activity [%]
CN1CCC(N2CC[C@H](c3nc4ccccc4[nH]3)C2)CC1 | -6.53
COc1cccc(N2C(=O)c3cc4occc4n3CC2(C)C(=O)NC2CCCCCC2)c1 (centres undefined) | -4.86
C1=C(c2nc(-c3ccncc3)cc3c2ccn3Cc2cccnc2)CCOC1 | -19
CN1C(=O)C(c2ccccc2)CC12CCN(c1ccnc(N)n1)CC2 (centres undefined) | 6.59
CCOC(=O)c1ccc(NC(=O)Cn2c(=O)oc3cc(S(=O)(=O)N4CCCC4)ccc32)cc1 | -7.51
Cc1ccc(C)c(N2CCN(C(=O)c3ccc4c(=O)[nH]c5c(C(=O)NC(C)C)sc(=S)n5c4c3)CC2)c1 | -41.7
c1ccc(-c2[nH]nc3ncc(-c4cn[nH]c4)nc23)cc1 | -73.4
COc1cccc(-c2ccccc2NC(=O)C2CCN(CC=C(C)C)CC2)c1 | 0.831
CCn1cc(CN2CCN(C(=O)c3cccs3)CC2)ccc1=O | 0.352
CC(C)Cn1c(=O)c2ccccc2n2c(CCC(=O)N3CCN(c4ccc(F)cc4)CC3)nnc12 | -4.42
Cn1c(=O)c2ccnn2c2ccc(C(=O)NCC3CCN(Cc4ccccc4F)CC3)cc21 | 3.91
CCN(CC)CCNC(=O)CCc1nnc2n(CCc3ccccc3)c(=O)c3ccccc3n12 | -2.93
CC(C)CCNC(=O)c1ccc2c(=O)[nH]c3c(C(=O)NC4CCCC4)sc(=S)n3c2c1 | -37.7
CN1CCCC2(C1)CN(C)c1ccc(C(=O)NCC3CCCCC3)cc12 (centres undefined) | 1.14
COc1cccc(CNC(=O)c2sc(=S)n3c2[nH]c(=O)c2cc4c(cc23)OCO4)c1 | -25.7
Cn1cnc(CN2CCNc3cc(Nc4ccccc4)ncc3C2)c1 | 7.14
COCCn1ccc2c(C3=CCOCC3)nc(-c3cccc4[nH]ccc34)cc21 | -2.42
Cc1nc2c3ccccc3n3c(CCCC(=O)NCCCN(C)Cc4ccccc4)nnc3n2n1 | -2.29
Cc1noc2c(N3CCOCC3)cc(-c3cccs3)nc12 | -4.75
COc1ccc(C(=O)N(Cc2ccco2)S(=O)(=O)c2ccc3c(c2)n(C)c(=O)n3C)cc1 | -5.23
O=S(=O)(c1ccc(Br)cc1)c1nnn2c1nc(NCCc1c[nH]c3ccccc13)c1ccccc12 | -1.9
CCN(CC)CCNC(=O)CCc1nnc2n(Cc3ccc(C)cc3)c(=O)c3ccccc3n12 | -5.02
Cc1ccc(NC(=O)N2CCc3c(c4ccccc4n3CC3CC3)C2)cc1 | 6.89
COc1ccccc1CC(=O)N1CCCc2ncc(C(=O)Nc3cccc(Cl)c3)cc21 | 2.46

Molecular target: Guanidinoacetate N-methyltransferase (Homo sapiens) (UniProt Q14353)
Assay: as above
Details: MTase-Glo luminescence, SAH detection, recombinant enzyme; activity change, negative = inhibition: at 57.3 µM (top of the series) unless noted; series mostly up to 57.3 µM

Compound | activity change, negative = inhibition | Potency | outcome
C[S+](=O)([O-])N1CCC(Cn2ccc3c(N4CCOCC4)nc(-c4cccc5[nH]ncc45)cc32)CC1 | -3.16% |  | 
COC(=O)c1nc(NC(=O)Cn2nc3c(cc2=O)CCCC3)sc1C(C)C | 0.9% |  | 
CN(C)CCNC(=O)c1ccnc(-c2nnc3ccc(N(C)c4ccccc4)nn23)c1 | -11.8% [at 85.7 µM] |  | 
CN(CCc1nc2ccc(Cl)cc2[nH]1)c1cc(C2CC(O)C2)nc(N)n1 (centres undefined) | 2.73% |  | 
COC(=O)C(Cc1c[nH]c2ccccc12)NC(=O)c1ccccc1Br (centres undefined) | 0% |  | 
CCc1ccc(N2C(=O)c3cc4sccc4n3CC2(C)C(=O)NC2CCCCCC2)cc1 (centres undefined) | 0.902% |  | 
Oc1ccc(NCCN2CCCC2)cc1 | -14.6% [at 114 µM] |  | 
Cc1ccc(S(=O)(=O)c2nnn3c2nc(N2CCC(N4CCCCC4)CC2)c2ccccc23)cc1C | 0% |  | 
CC(C)Cn1c(=O)c2ccccc2n2c(CCC(=O)NCCc3ccc(Cl)cc3)nnc12 | -1.54% |  | 
CN(CCCNC(=O)CCc1nnc2n(Cc3ccccc3)c(=O)c3ccccc3n12)Cc1ccccc1 | 0% |  | 
COC(=O)[C@@H]1Cc2ncn(Cc3ccc(Cl)cc3)c2CN1CCCc1ccccc1 | 2.15% [at 85.7 µM] |  | 
CN1CCC(N2CC[C@H](c3nc4ccc(C(F)(F)F)cc4[nH]3)C2)CC1 | 9.6% [at 85.7 µM] |  | 
O=C(NCc1ccc(Cl)cc1)c1ccc2c(=O)[nH]c3c(C(=O)NC4CCCC4)sc(=S)n3c2c1 |  | 42.9 µM (active) | 
Cc1ccc(NS(=O)(=O)c2ccc3[nH]c(=O)[nH]c3c2)cc1F | -6.18% |  | 
CC1(C(=O)NC2CCCCCC2)Cn2c(cc3occc32)C(=O)N1Cc1ccc2c(c1)OCO2 (centres undefined) |  |  | inactive
CCCn1c(=O)c2cc(F)ccc2n2c(SCc3c(F)cccc3Cl)nnc12 | 0.239% |  | 
CN1CCC(N2CC[C@H](c3nc4ccccc4[nH]3)C2)CC1 | -8.47% [at 114 µM] |  | 
COc1cccc(N2C(=O)c3cc4occc4n3CC2(C)C(=O)NC2CCCCCC2)c1 (centres undefined) | -2.57% |  | 
C1=C(c2nc(-c3ccncc3)cc3c2ccn3Cc2cccnc2)CCOC1 | -9.57% [at 85.7 µM] |  | 
CN1C(=O)C(c2ccccc2)CC12CCN(c1ccnc(N)n1)CC2 (centres undefined) | 9.95% |  | 

Compound | activity change, negative = inhibition | Potency | outcome
CCOC(=O)c1ccc(NC(=O)Cn2c(=O)oc3cc(S(=O)(=O)N4CCCC4)ccc32)cc1 | -4.51% |  | 
Cc1ccc(C)c(N2CCN(C(=O)c3ccc4c(=O)[nH]c5c(C(=O)NC(C)C)sc(=S)n5c4c3)CC2)c1 | -2.19% |  | 
c1ccc(-c2[nH]nc3ncc(-c4cn[nH]c4)nc23)cc1 |  | 31.2 µM (active) | 
COc1cccc(-c2ccccc2NC(=O)C2CCN(CC=C(C)C)CC2)c1 | 3.69% |  | 
CCn1cc(CN2CCN(C(=O)c3cccs3)CC2)ccc1=O | -2.5% |  | 
CC(C)Cn1c(=O)c2ccccc2n2c(CCC(=O)N3CCN(c4ccc(F)cc4)CC3)nnc12 | 2.04% |  | 
Cn1c(=O)c2ccnn2c2ccc(C(=O)NCC3CCN(Cc4ccccc4F)CC3)cc21 | 6.11% |  | 
CCN(CC)CCNC(=O)CCc1nnc2n(CCc3ccccc3)c(=O)c3ccccc3n12 | 1.05% |  | 
CC(C)CCNC(=O)c1ccc2c(=O)[nH]c3c(C(=O)NC4CCCC4)sc(=S)n3c2c1 |  | 27.1 µM (active) | 
CN1CCCC2(C1)CN(C)c1ccc(C(=O)NCC3CCCCC3)cc12 (centres undefined) | -0.167% [at 85.7 µM] |  | 
COc1cccc(CNC(=O)c2sc(=S)n3c2[nH]c(=O)c2cc4c(cc23)OCO4)c1 |  | 42.9 µM (active) | 
Cn1cnc(CN2CCNc3cc(Nc4ccccc4)ncc3C2)c1 | 2.31% [at 85.7 µM] |  | 
COCCn1ccc2c(C3=CCOCC3)nc(-c3cccc4[nH]ccc34)cc21 | -9.46% [at 85.7 µM] |  | 
Cc1nc2c3ccccc3n3c(CCCC(=O)NCCCN(C)Cc4ccccc4)nnc3n2n1 | 0% |  | 
Cc1noc2c(N3CCOCC3)cc(-c3cccs3)nc12 | 2.07% [at 85.7 µM] |  | 
COc1ccc(C(=O)N(Cc2ccco2)S(=O)(=O)c2ccc3c(c2)n(C)c(=O)n3C)cc1 | -1.3% |  | 
O=S(=O)(c1ccc(Br)cc1)c1nnn2c1nc(NCCc1c[nH]c3ccccc13)c1ccccc12 | -2.1% |  | 
CCN(CC)CCNC(=O)CCc1nnc2n(Cc3ccc(C)cc3)c(=O)c3ccccc3n12 | -3.03% |  | 
Cc1ccc(NC(=O)N2CCc3c(c4ccccc4n3CC3CC3)C2)cc1 | 14.5% |  | 
COc1ccccc1CC(=O)N1CCCc2ncc(C(=O)Nc3cccc(Cl)c3)cc21 | 2.54% [at 85.7 µM] |  | 
